Unmarked numbers belong to inactive results. The source made the active and inactive calls. No stated cut-off is given here; in the data, active means inhibition above about 50%; inactive means the rest.
Each molecule was assayed against Prolyl endopeptidase-like (Mus musculus) (UniProt Q8C167) (assay: mouse PREPL enzyme inhibition by screening hits – biochemical, gel-based competitive ABPP, fluorescence, HTS hits, PREPL inhibitor project (AID 624481)). Details: purified mouse PREPL, at 20 µM, active compounds read high.
Sequence of Prolyl endopeptidase-like (Mus musculus) (Q8C167 whole entry, looked up): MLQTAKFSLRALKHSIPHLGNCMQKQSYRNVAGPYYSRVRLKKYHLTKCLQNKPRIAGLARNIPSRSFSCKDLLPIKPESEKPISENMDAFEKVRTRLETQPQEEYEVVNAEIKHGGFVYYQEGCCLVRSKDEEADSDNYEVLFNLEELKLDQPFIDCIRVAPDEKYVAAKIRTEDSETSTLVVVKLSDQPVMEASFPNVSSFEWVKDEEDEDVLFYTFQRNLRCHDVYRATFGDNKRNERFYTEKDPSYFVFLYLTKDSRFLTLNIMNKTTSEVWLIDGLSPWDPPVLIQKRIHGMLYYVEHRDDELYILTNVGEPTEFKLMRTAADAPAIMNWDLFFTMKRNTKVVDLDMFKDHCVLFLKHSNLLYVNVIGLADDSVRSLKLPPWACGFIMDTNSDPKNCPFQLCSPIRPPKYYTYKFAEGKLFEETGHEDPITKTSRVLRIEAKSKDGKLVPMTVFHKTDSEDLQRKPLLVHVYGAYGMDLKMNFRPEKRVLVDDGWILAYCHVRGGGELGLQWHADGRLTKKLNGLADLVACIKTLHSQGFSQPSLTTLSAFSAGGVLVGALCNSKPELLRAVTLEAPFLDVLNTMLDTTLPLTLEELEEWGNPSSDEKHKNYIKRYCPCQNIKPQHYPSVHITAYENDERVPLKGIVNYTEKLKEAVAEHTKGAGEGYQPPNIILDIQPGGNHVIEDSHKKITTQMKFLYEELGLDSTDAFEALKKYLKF

SMILES	inhibition
Nc1[nH]n2c(=O)c3c(nc2c1N=Nc1ccccc1)CCCC3	1%
CCN(C(=O)CN1CCN(S(=O)(=O)c2cc(Cl)ccc2Cl)CC1)c1c(N)n(Cc2ccccc2)c(=O)[nH]c1=O	99% (active)
Cc1noc(C)c1S(=O)(=O)N(C)C[C@H]1Oc2c(NC(=O)Nc3ccc(C(F)(F)F)cc3)cccc2C(=O)N([C@H](C)CO)C[C@@H]1C	9%
Cc1noc(C)c1S(=O)(=O)Nc1ccc2c(c1)C(=O)N([C@H](C)CO)C[C@H](C)[C@@H](CN(C)C(=O)Nc1ccc(C(F)(F)F)cc1)O2	-1%
O=C(C1=C[C@@H](c2ccc(Br)cc2)C[C@@H](OCc2ccc(CO)cc2)O1)N1CCN(Cc2ccc3c(c2)OCO3)CC1	-105%
COc1cccc(C2CC(c3ccc(C)cc3)Nc3nc(N)nn32)c1 (stereo not given)	-27%
CCOc1ccc(Nc2nc(NCC3CCCO3)c3ccccc3n2)cc1 (stereo not given)	12%
COc1ccc(NC(=O)Nc2cccc3c2O[C@@H](CN(C)CC2CCCCC2)[C@@H](C)CN([C@H](C)CO)C3=O)cc1	-79%
CCC(=O)c1ccc2c(c1)N(CCCN(C)C)c1ccccc1S2	9%
Clc1ccc2nc(-c3ccccn3)c(Nc3ccc4c(c3)OCO4)n2c1	-49%
CN1CCN(c2ccc(NC(=O)COc3cccc4ccccc34)cc2)CC1	15%
Cc1ccsc1C=NN=C1C(=O)Nc2ccccc21	-90%
CC(C)Nc1ccc(Nc2ccnc3cc4ccccc4cc23)cc1	-11%
CC(=O)N1CCN(c2ccc(NCc3ccc(-c4ccc(Br)cc4)o3)cc2)CC1	-23%
CNC(=S)N1N=C(c2ccc(OC)cc2)CC1c1ccc(N(C)C)cc1 (stereo not given)	-55%
CN1CCN(C(=O)C2=C[C@@H](c3ccc(C(F)(F)F)cc3)C[C@@H](OCc3ccc(CO)cc3)O2)CC1	-83%
O=C1c2ccccc2C(=O)c2c1cccc2N1CCN(C/C=C/c2ccccc2)CC1	-116%
Cc1cc(/C=C2\SC(=Nc3ccc(F)cc3)NC2=O)c(C)n1-c1ccc(S(N)(=O)=O)cc1	28%
C#CCOCCOCCOCCNc1nc(N2CCN(C(=O)[C@H](Cc3cc4ccccc4[nH]3)n3cc([C@@H](N)CC(C)C)nn3)CC2)nc(N2CCN(C(=O)[C@H](Cc3cc4ccccc4[nH]3)n3cc([C@@H](N)CC(C)C)nn3)CC2)n1	-82%
O=C(C1=C[C@@H](c2ccc(C(F)(F)F)cc2)C[C@@H](OCCCCO)O1)N1CCN(Cc2ccccc2)CC1	-70%
Cc1cccc(C2CC(c3ccc(Cl)cc3)Nc3nc(N)nn32)c1 (stereo not given)	-60%
C[C@H](CO)N1C[C@H](C)[C@H](CN(C)Cc2ccccc2)Oc2c(NC(=O)Nc3ccc(F)cc3)cccc2C1=O	-56%
COc1ccc(C(=O)c2coc3ccc(O)c(CN4CCCC4)c23)cc1	-31%
CCOc1ccc2[nH]c3c(N4CCc5ccccc5C4)ncnc3c2c1	1%
COc1cc2c(cc1OC)C(Cc1ccc(O)c(Oc3ccc(C[C@H]4c5cc(OC)c(OC)cc5CCN4C)cc3)c1)N(C)CC2 (stereo not given in full)	66% (active)

Reference: PubChem BioAssay AID624481 (The Scripps Research Institute Molecular Screening Center, 2012)
